From PubChem BioAssay
BaF3 parental: counter-screen for JAK2V617F inhibitors: parental Ba/F3 viability inhibitors; CellTiter-Glo ATP luminescence; inhibition, % at 5.6 µM; 1.1% of 220,000 active; AID 1486;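 active = inhibition above a per-campaign cutoff, the mean inhibition of all tested compounds plus 3 SD, cut at about 27% in these data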;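 note: 0% = DMSO wells and 100% = JAK Inhibitor I control wells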
IEC-6 tox: IEC-6 cytotoxicity, counter-screen for KLF5 inhibitors. luminescence viability. inhibition, % at 5 µM. 0.78% of 290,000 active. AID 1825;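 note: 0% = plate median of test compound wells and 100% = cytotoxic reference compound wells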
APP transl inh: APP translation inhibition. SH-SY5Y APP 5'UTR-luciferase reporter, luminescence. inhibition, % at 2 µM. 0.82% of 190,000 active. AID 1285;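 active = inhibition above a set limit, derived from the sample mean plus 3 SD, cut at about 45% in these data; inconclusive = one replicate passes the limit while the other fails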
Ba/F3 V617F tox: lowers viability of Ba/F3 cells expressing EpoR and JAK2V617F; ATP luminescence; inhibition, % at 5.6 µM; 1.1% of 220,000 active; AID 1446;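 active = inhibition above the campaign mean plus 3 SD over all tested compounds, cut at about 24% in these data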;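 note: cytokine-independent growth of Ba/F3 cells driven by EpoR plus mutant JAK2; 0% = DMSO-treated cells and 100% = JAK inhibitor I control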
aSyn UTR inh: 5' untranslated region of α-synuclein, MLPCN primary screen; inhibition, % (tested at 7.5 µM); 0.82% of 300,000 active; alpha-synuclein 5'UTR reporter, inhibitor activity; in the data active = inhibition above about 60%; inconclusive = no clear call, values can overlap the other calls;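 note: H4 neuroglioblastoma cells stably carrying SNCA 5'UTR luciferase fusion; 0% = DMSO wells and 100% = positive control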
KLF5 inh: kruppel-like factor 5 inhibition; DLD-1 KLF5 promoter-luciferase reporter, luminescence; inhibition, % at 5 µM; 0.23% of 290,000 active;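 active = inhibition above a per-plate limit of that plate's mean compound inhibition plus 3 SD, cut at about 60% in these data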;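 note: 0% = DMSO wells and 100% = LY294002 at 200 µM; higher means less KLF5 promoter-driven luciferase light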
IEC-6 cytotox cf: confirmation of cytotoxic compounds in rat IEC-6 intestinal epithelial cells. shares compounds with IEC-6 tox. 63% of 1,900 active. AID 1907. IEC-6 rat intestinal epithelial viability, luminescence. inhibition, % at 5 µM;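 note: 0% = vehicle and 100% = reference cytotoxic drug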
Active calls of the source: *; ? = inconclusive; / = no result given. Sampled rows, rich in hits. Any-hit rate of the full collection: about 2.2%. Cut-off read from the data, not from the text of the source, unless noted: active = inhibition above about 22%; inactive = the rest.

SMILES	BaF3 parental	IEC-6 tox	APP transl inh	Ba/F3 V617F tox	aSyn UTR inh	KLF5 inh	IEC-6 cytotox cf
COc1ccc(CNC(=O)CSc2nnnn2-c2ccccc2)cc1	10	-4	-11	-1	13	-27	/
CCOc1ccccc1NC(=O)CSc1nnnn1C1CCCC1	/	8	/	/	9	6	/
CCOC(=O)N1CCN(C(=O)COC(=O)C2CCN(S(=O)(=O)c3c(C)c(C)cc(C)c3C)CC2)CC1	/	/	/	/	-4	/	/
Cc1ccccc1C(=O)Nc1ccnn1C1CCN(C(=O)C2CCOC2)CC1 (configuration not stated)	/	-10	/	/	6	-35	/
OC(CNCCc1ccccc1)COc1ccc(OCC(O)CNCCc2ccccc2)cc1 (configuration not stated)	9	26*	/	8	107*	-25	42*
CCC(=O)NC(c1ccc(Cl)cc1Cl)c1ccc2cccnc2c1O (configuration not stated)	/	26*	/	/	75*	86*	70*
O=[N+]([O-])c1ccc(C[n+]2cc(-c3ccccc3)n3c2CCCCC3)cc1	10	0	4	-3	3	10	/
CN(Cc1ccccc1)C1=CC(=[N+]2CCCC2)CC(C)(C)C1	73*	31*	/	94*	-18	-4	28*
COc1ccc(NC(=O)N2CCN(c3cccc(C(F)(F)F)c3)CC2)cc1	8	24*	23	3	12	-27	3
COc1ccc(C(=O)CCC(=O)N2CCN(c3ccccc3)CC2)cc1	/	-3	/	/	-19	-6	/
Cc1cc(C[n+]2ccsc2N)c2ncccc2c1	-13	6	/	1	0	-6	/
CC(=O)/C(C#N)=C1\NC(=O)C(Cc2cc(Cl)ccc2Cl)S1 (configuration not stated)	5	74*	/	-2	-2	24	47*
COc1ccc(S(=O)(=O)Nc2cc(Cl)ccc2OC)cc1	72*	68*	87*	81*	44	59	53*
NNC(=O)c1ccc(CSc2cccc3cccnc23)cc1	2	0	-22	1	-51	-10	/
CCC1=Nc2cc(C(=O)NCc3cccnc3)ccc2Sc2ccc(C)cc21	44*	67*	/	72*	20	29	56*
O=C(Nc1ccccc1)/C(=C\c1ccc(F)cc1)NC(=O)c1ccco1	/	-3	/	/	7	5	/
Oc1ccc(-c2csc(NCc3ccco3)n2)cc1	4	0	-24	0	-177	-41	/
Cc1cccc(-c2nnc3n2N=C(c2ccccc2Br)CS3)c1	33*	34*	-16	37*	39	7	21
Cc1nnc(N/N=C/c2c(Cl)cccc2Cl)n1N	0	102*	4	-1	-2	-3	-13
Cc1cccc(C)c1-n1c(C)nn(CC#N)c1=O	11	-2	3	3	6	-23	/
O=C(OCn1ncc(Br)c(Br)c1=O)c1ccccc1Cl	37*	23*	/	40*	-40	9	54*
CCOc1ccc2[nH]c3c(N4CCc5ccccc5C4)ncnc3c2c1	-3	40*	/	5	33	12	90*
CC(=O)N(c1ccc(Cl)cc1)c1cn(C(C)=O)c2ccccc12	2	-5	-15	0	-14	-27	/
O=C(CN(C(=O)c1csnn1)c1cccc2ccccc12)NCc1ccccc1	/	-4	/	/	9	2	/
Nc1nc(Nc2ccccc2)nc2ccccc12	15	22*	-155	11	-82	-71	15
SMILES	BaF3 parental	IEC-6 tox	APP transl inh	Ba/F3 V617F tox	aSyn UTR inh	KLF5 inh	IEC-6 cytotox cf
CCOC(=O)c1ccc(NC(=O)CCS(=O)(=O)Cc2ccccc2)cc1	/	-6	/	/	-9	-27	/
CCOC(=O)N1CCc2c(sc3c2c(=O)n(-c2ccc(CC)cc2)c(=O)n3CC(=O)NCC2CCCO2)C1 (configuration not stated)	/	26*	/	/	30	-2	8
COc1ccc(C(NC(C)=O)c2cc(Cl)c3cccnc3c2O)cc1 (configuration not stated)	/	54*	/	/	76*	75*	56*
CC(=O)Nc1ccc(OCC(=O)NC(C)C(C)C)cc1 (configuration not stated)	2	4	-22	0	-5	-19	/
Cc1[nH]c2ccccc2c1/C=N/NC(=O)c1cc(-c2ccncc2)nc2ccccc12	/	40*	/	/	33	30	54*
CCCSc1nnc(Sc2nnnn2-c2ccccc2)s1	95*	42*	94*	82*	13	-40	26*
CC1CCN(c2ccc([N+](=O)[O-])cc2C(=O)O)CC1	4	-3	-15	-1	21	-38	/
Cc1ccccc1CNS(=O)(=O)c1csc(C(N)=O)c1	/	2	/	/	3	-7	/
N=c1c(C(=O)NC2CCCCC2)cc2c(=O)n3ccccc3nc2n1Cc1ccco1	/	42*	/	/	-28	3	10
CCC(C)n1c(SCC(=O)NC(=O)c2cccn2C)nc2ccccc2c1=O (configuration not stated)	3	33*	-14	4	-27	21	29*
CC(C)(Oc1ccc(Cl)cc1)C(=O)OCc1nc2ccsc2c(=O)[nH]1	/	/	/	/	-13	/	/
COc1cccc(/C=N/Nc2snc(SC)c2C#N)c1	3	44*	-30	1	/	17	37*
CCn1c2ccccc2c2cc(NC(=O)CNCc3ccccc3OC)ccc21	/	71*	/	/	-16	51	40*
COc1ccc2nc(NCc3ccccc3)[nH]c2c1	6	5	-18	1	-80	-43	/
Cc1cc2nnc(SCC(=O)NCc3cccs3)n2c2ccccc12	40*	34*	4	31*	-27	42	24*
COC(=O)c1sc(NC(=O)c2ccc([N+](=O)[O-])o2)c(C#N)c1C	2	22*	/	1	-45	-8	26*
CCc1nnc(NC(=O)c2nc(S(=O)(=O)Cc3ccc(C)cc3)ncc2Cl)s1	/	50*	/	/	-52	4	18
COc1cc2c(cc1OC)-c1c(OC)c(OC)cc3ccnc(c13)C2=O	39*	29*	15	47*	110*	21	25*
Oc1ccc(Br)cc1/C=N/Nc1nc(N2CCCCC2)nc(N2CCOCC2)n1	-5	-1	3	-2	-25	10	/
C=CCOc1ccc(C(=O)Nc2ccccc2C(=O)NCc2cccnc2)cc1	/	39*	/	/	-52	47	26*
C/C(=N\NC(=O)c1ccc(F)cc1)c1ccccn1	/	32*	/	/	-93	38	98*
COc1ccc(C(=O)COC(=O)COc2cc(C)cc(C)c2)cc1	/	-3	/	/	-5	-48	/
COc1cccc(OCc2cc(C(=O)N(C)CCOc3ccc(C)cc3)no2)c1	/	-2	/	/	-133	-94	/
